This excerpt belongs to a sample that is enriched for hits.
KDM5B inhibitor – KDM5B demethylase inhibition; Q9UGL1; KDM5B demethylase, FDH-coupled NADH fluorescence (FDH is formaldehyde dehydrogenase); Potency, µM (top dose mostly 57.7 µM), actives largely listed as inhibitors; 2.6% of 220,000 active; AID 1347165; active = well fitted inhibition curve with a large enough effect; also: 0% is about no effect; nearly all actives have a fitted effect of over 70% in size
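qHTS format, multiple compound concentrations. Buffer 50 mM HEPES pH 7.5/0.01% Tween-20; 200 nM KDM5BΔAP final; 10 min compound preincubation; substrate-mix levels 12.5 µM peptide, 25 µM α-KG, 0.25 mM NAD⁺; 30 min RT; ΔRFU.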
An asterisk follows results filed as active; i = inactive. Potency is read from the fitted curve at half-maximal effect.

SMILES	KDM5B inhibitor
O=C(C1CC(=O)N(c2n[nH]c3cccc(F)c23)C1)N1CCCC1 (stereo not given)	i
CCc1ccc(CNC(=O)C2CCN(c3nc4ccccc4nc3C(F)(F)F)CC2)cc1	i
CCOc1c(Br)cc(C(=O)OC(C)C(=O)c2ccc(F)c(F)c2)cc1OC (stereo not given)	i
Cc1nc(CN2C(=O)OC3(CCN(CCCc4ccccc4)CC3)C2(C)c2ccccc2)cs1 (stereo not given)	i
COc1ccccc1CC(=O)N1CCCc2ncc(C(=O)NCCC(C)C)cc21	i
C#CCNC(=O)CSc1nc2ccccc2nc1C	i
CC(=O)c1cc(CN2CCC(n3nccc3NC(=O)Cc3ccccc3)CC2)cs1	i
OC[C@@H]1O[C@H](CNC2CCOCC2)[C@H](N2CCOCC2)[C@@H]1O	i
COc1ccc(C2CC(=O)Nc3c2c(C)nn3-c2ncccn2)cc1 (stereo not given)	i
CC(C)(C)NC(=O)COc1ncnc2ccc(Br)cc12	i
CNc1nccnc1-c1cccc(CN2CCOCC2)c1	i
COc1ccccc1-c1cnc2n[nH]c(-c3ccccc3C)c2n1	7.1µM*
COCC(=O)Nc1nc2c(s1)C[C@@H]1[C@](C)(CO)[C@H](O)CC[C@@]1(C)[C@@H]2CC(=O)N1CCC(C)CC1	i
O=C(Cn1nnc(-c2ccc(Cl)cc2)n1)NCc1ccc(F)cc1	i
CN(C)c1cc(=O)c2ccnc(-c3ccccc3Oc3ccccc3)c2o1	35µM*
COc1nc2ccccc2nc1N1CCC(C(=O)Nc2cc(C)cc(C)c2)CC1	i
Cn1c(=O)c2c(-c3ccc(F)cc3)n(CC(N)=O)cc2n(C)c1=O	i
COc1cccc(C(=O)N2CCC(C(=O)c3ccc4c(c3)OCCO4)CC2)c1OC	i
COc1ccccc1CCC(=O)N1CCC(n2nccc2NC(=O)CC(C)C)CC1	i
O=C(OCc1cc(=O)oc2cc(O)ccc12)c1ccc(N2CCOCC2)nc1	i
CN(C)Cc1cccc(-c2cc3c(ccn3Cc3ccncc3)c(N3CCOCC3)n2)c1	40µM*
CC(C)NC(=O)c1cc(Cl)ccc1I	i
C=CCOc1ccccc1NC(=O)Cc1ccccc1	i
Cc1cc(SCC(=O)Nc2ccc(Cl)cc2)nc2ccccc12	i
COc1ccc(NC(=O)Nc2ccc3nc(N4CCOCC4)cc(C)c3c2)cc1OC	i
SMILES	KDM5B inhibitor
CCCN1C(=O)NC(c2ccc(Br)s2)C(C(=O)OC)=C1C (stereo not given)	i
O=C(N[C@H](c1ccccn1)C1CC(O)C1)c1cnc2ccccn2c1=O (stereo not given in full)	25µM*
CCc1cccc2c(C(=O)O)cc(-c3cc(C)ccc3C)nc12	i
CC(Oc1ccc(Cl)cc1Cl)C(=O)N1CCN(C(=O)c2ccco2)CC1 (stereo not given)	i
CC[C@H]1CN(S(=O)(=O)c2c(C)noc2C)CC[C@H]1CC(=O)N1CCC(C(=O)OC)CC1	i
CC1(COc2ccc3[nH]ccc3c2)COc2ccc(C(=O)Nc3cccnc3)cc2N1 (stereo not given)	35µM*
COc1cc(OC)cc(OC(C)C(=O)Nc2cc(Cl)ccc2OC)c1 (stereo not given)	i
Cc1ccc(CNc2oc(COc3ccccc3F)nc2C#N)cc1	i
O=C(Cn1cccc1-c1nc(-c2ccc(F)cc2)no1)N1CCc2ccccc21	i
COC(=O)CCn1c(SC(C)C(=O)c2ccccc2)nc2ccccc2c1=O (stereo not given)	i
Cn1ncc2c(C(=O)NCc3ccc(F)cc3)cc(C(C)(C)C)nc21	45µM*
O=C(O)CCn1ncc2cc(OC3CCN(C(=O)Oc4ccccc4Cl)CC3)ccc21	i
O=C(NCc1ccccc1Cl)c1ccccc1-c1ccccc1	i
Cc1cc(C)c2oc(C(=O)Nc3ccc(S(=O)(=O)Nc4cc(C)nc(C)n4)cc3)cc(=O)c2c1	i
Cc1cccc(-c2cccc(CCOc3cnc4c(ccn4CC(=O)O)c3)c2)c1	32µM*
CCn1ccc2sc(C)c(C(=O)O)c2c1=O	i
Cc1ccc(OC(C)C(=O)N2CC(C)CC(C)C2)cc1 (stereo not given)	i
Cc1cccc(CNC(=O)c2cc3n(n2)CC(c2ccc(Cl)cc2)OC3)c1 (stereo not given)	i
COc1ccc(-c2noc([C@@H]3CCCN3Cc3ccccc3OC)n2)cn1	i
CCn1nc(C(=O)OCC(=O)Nc2ccc(Cl)c(C(F)(F)F)c2)c2ccccc2c1=O	i
Cc1cc(C(=O)NC2CC2)c2cc(Br)ccc2n1	i
O=C(O)COCC(=O)N[C@H]1CCN2C(=O)c3ccc(Cl)cc3NC(=O)[C@H]12	i
COc1ccc(Cl)cc1NC(=O)N1CC(C)Oc2ccc(C)cc21 (stereo not given)	i
CCN(CC)C(=O)COc1nc(-c2ccco2)c2c(c1C#N)CCC2	i
COc1cccc(C(=O)N2CCC3(CC2)NC(=O)N(Cc2ccccc2)C3=O)c1	i
SMILES	KDM5B inhibitor
CCOC(=O)CCN(C)Cc1cccc(OC)c1OC	i
COc1ccccc1-c1[nH]nc2ncc(CN(C)Cc3ccccc3)nc12	i
COc1ccc2[nH]cc(CCNC(=O)CCC3CCN(C(=O)c4ccccc4)CC3)c2c1	i
Cc1ccccc1NC(=O)CSc1nnc(C(C)N2C(=O)COc3ccccc32)n1C (stereo not given)	i
CCOCC(=O)N1C[C@@H]2CCCN3CCC[C@@H]([C@H]23)[C@H]1CCCC(=O)Nc1ccccc1	i
COc1ccc(C(=O)N[C@@H]2CCC[C@@H]2C(=O)N(C)Cc2ccccc2)cc1	i
CN1CC(=O)N(c2ccccc2)Cc2c1ncnc2N1CCC(O)CC1	i
Cc1ccc(CNC(=O)N2C[C@@H](F)C[C@H]2C(=O)N2CCc3ccccc3C2)cc1	i
CCc1ccc(CNC(=O)C2CCN(c3cc(C(F)(F)F)ncn3)CC2)cc1	28µM*
COC(=O)c1nc2n(n1)C(c1ccc(C)cc1)C(C(=O)Nc1ccc(Cl)cc1)=C(C)N2 (stereo not given)	i
CN(CC(=O)Nc1cccc(F)c1)C(=O)c1cccc(C(=O)N(C)CC(=O)Nc2cccc(F)c2)n1	i
COc1ccc(OC)c(NC(=O)Cn2ccc3cc(Cl)ccc32)c1	i
CC(=O)N1Cc2ccccc2OC2(CCN(C(=O)NC(C)C)CC2)C1	i
COc1ccc(-c2cnc3n[nH]c(-c4ccc(F)cc4C)c3n2)cc1OC	32µM*
COC[C@@H]1CN(Cc2cccc(C#N)c2)C[C@H]1c1ccccn1	i
CC1(C(=O)Nc2ccncc2)CCCc2cnc(Nc3ccccc3)nc21 (stereo not given)	i
CCn1cc(CN2CCN(C(=O)c3cccs3)CC2)ccc1=O	11µM*
Cc1nc2c(NC3CCN(C(=O)c4cccn4C)CC3)cccn2n1	32µM*
O=C(O)Cn1ccc2cc(OCCc3cccc(-c4cncnc4)c3)cnc21	28µM*
Cc1ccc(S(=O)(=O)NC[C@H]2O[C@@H](CC(=O)N3CCN(c4ccc(F)cc4)CC3)[C@H](O)[C@@H]2O)cc1	i
COc1ccc(CNC(=O)c2c(C)noc2-c2ccc(OC)cc2)cc1	i
COc1ccc(-c2noc(-c3nc(-c4cccnc4)no3)n2)cc1	35µM*
CN(C)C1CCN(c2ncc(C(C)(C)C(=O)O)c(N3CCOCC3)n2)C1 (stereo not given)	i
Cn1c(=O)c2c(ncn2Cc2ccc(Br)cc2)n(C)c1=O	i
COc1ccc(S(=O)(=O)N2CCN(C(=O)c3csc(C)n3)CC2)cc1	i
O=C(Nc1ccccc1)O[C@@H]1CO[C@H]2[C@@H]1OC[C@@H]2NC(=S)Nc1ccccc1	i

From PubChem
